According to PubChem BioAssay:
Calls of active or inactive are those of the source. Unless noted, how the calls were made is not given here.

Columns and labels:
[1] = anti-His antibody binders, primary screen, artefact control for SMM control protein annotation, biochemical, small-molecule microarray, 635 nm fluorescence (AID 1128); details: anti-His Alexa647 antibody binding, higher = more signal;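 further: score merges feature fluorescence with signal-to-noise for each printed compound spot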
[2] = tested on: Human papillomavirus type 1a E7 protein (residues 1-88); experiment: HPV1a E7 small-molecule binders, primary screen, biochemical, small-molecule microarray, residues 1-88, 635 nm (AID 1129); details: small-molecule microarray binding, fluorescence 635 nm; higher = more signal
[3] = biological target: Focal adhesion kinase 1 (Homo sapiens) (UniProt Q05397); experiment: small-molecule microarray binders of FAK, primary screen, biochemical, 635/667 nm fluorescence, BSA, DTT (AID 1130); details: PTK2 binding, 635 nm fluorescence, higher = more signal;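 further: composite of spot emission at 667 nm and signal to noise over triplicate slides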
Sequence of Focal adhesion kinase 1 (Homo sapiens) (Q05397 whole entry, looked up): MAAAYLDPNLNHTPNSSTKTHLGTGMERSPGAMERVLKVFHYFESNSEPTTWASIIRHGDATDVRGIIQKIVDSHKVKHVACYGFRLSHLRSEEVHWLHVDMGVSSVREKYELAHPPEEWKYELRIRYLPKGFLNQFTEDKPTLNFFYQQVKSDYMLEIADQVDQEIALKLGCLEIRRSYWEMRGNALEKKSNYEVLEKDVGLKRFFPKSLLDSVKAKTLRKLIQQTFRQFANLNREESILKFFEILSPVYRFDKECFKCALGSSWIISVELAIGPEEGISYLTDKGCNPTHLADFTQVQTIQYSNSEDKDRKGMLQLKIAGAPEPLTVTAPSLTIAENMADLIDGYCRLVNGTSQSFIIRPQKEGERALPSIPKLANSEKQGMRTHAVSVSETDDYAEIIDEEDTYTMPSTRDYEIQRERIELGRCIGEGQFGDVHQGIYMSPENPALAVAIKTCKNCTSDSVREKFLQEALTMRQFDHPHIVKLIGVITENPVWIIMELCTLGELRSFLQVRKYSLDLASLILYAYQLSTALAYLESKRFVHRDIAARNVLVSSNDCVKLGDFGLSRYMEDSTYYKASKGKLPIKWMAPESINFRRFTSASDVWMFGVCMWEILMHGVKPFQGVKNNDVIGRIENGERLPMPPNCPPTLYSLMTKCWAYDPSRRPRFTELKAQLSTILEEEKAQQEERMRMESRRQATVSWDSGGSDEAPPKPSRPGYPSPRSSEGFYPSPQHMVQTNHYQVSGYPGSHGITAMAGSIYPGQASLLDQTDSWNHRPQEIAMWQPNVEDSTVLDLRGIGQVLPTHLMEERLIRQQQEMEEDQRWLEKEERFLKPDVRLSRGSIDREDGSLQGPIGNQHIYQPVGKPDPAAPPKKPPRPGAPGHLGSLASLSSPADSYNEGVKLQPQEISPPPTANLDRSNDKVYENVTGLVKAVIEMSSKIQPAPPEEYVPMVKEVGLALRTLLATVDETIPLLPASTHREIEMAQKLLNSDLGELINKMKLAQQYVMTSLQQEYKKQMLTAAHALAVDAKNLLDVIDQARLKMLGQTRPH

[4] = tested on: Fibrinogen (Alexa647-labelled); experiment: fibrinogen binders on compound microarrays, profiling panel, artefact control for SMM control-protein annotation, biochemical, small-molecule microarray, 635/667 nm fluorescence (AID 1131); details: fibrinogen-A647 binding fluorescence, higher = more signal;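 further: z-score merges 667 nm fluorescence with per-spot signal-to-noise over triplicate slides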
[5] = biological target: Follistatin (Homo sapiens) (UniProt P19883); experiment: follistatin binders on small-molecule microarrays, primary screen, biochemical, small-molecule microarray, 635/667 nm fluorescence (AID 1132); details: FST binding, 635 nm fluorescence, higher = more signal
Sequence of Follistatin (Homo sapiens) (P19883 whole entry, looked up): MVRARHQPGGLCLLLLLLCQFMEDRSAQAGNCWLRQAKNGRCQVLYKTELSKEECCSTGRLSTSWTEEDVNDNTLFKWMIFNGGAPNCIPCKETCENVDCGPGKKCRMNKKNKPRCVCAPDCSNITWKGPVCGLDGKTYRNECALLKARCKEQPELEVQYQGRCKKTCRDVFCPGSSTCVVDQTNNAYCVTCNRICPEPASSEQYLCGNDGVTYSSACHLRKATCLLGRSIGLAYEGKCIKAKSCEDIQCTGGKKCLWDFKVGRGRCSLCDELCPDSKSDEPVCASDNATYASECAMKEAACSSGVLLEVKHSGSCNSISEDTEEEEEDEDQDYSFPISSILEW

[6] = biological target: Fibroblast growth factor 2 (Homo sapiens) (UniProt P09038); experiment: FGF2 binders on small-molecule microarrays, primary screen, biochemical, small-molecule microarray, 635/667 nm fluorescence (AID 1133); details: small-molecule microarray binding, FGF2, fluorescence 635/667; higher = more signal
Sequence of Fibroblast growth factor 2 (Homo sapiens) (P09038 whole entry, looked up): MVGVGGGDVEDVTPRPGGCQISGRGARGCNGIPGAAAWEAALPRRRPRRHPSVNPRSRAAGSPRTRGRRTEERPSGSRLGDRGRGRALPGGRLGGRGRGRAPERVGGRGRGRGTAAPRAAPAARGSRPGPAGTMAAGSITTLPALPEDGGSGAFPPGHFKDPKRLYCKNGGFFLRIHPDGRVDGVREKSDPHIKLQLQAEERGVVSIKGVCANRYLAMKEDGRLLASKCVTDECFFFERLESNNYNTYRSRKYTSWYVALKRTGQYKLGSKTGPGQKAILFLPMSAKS

[7] = mitochondrial membrane potential change in A549 cells, profiling panel, cell-based, JC-1 fluorescence, basal, 24 h, 100 nL (AID 1138); details: higher = more signal;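 further: A549 lung adenocarcinoma cells under basal conditions with no added stimulus; test concentration not given here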
[8] = tested on: Lefty1; experiment: Lefty1 binders on small-molecule microarrays, primary screen, biochemical, small-molecule microarray, 635/667 nm fluorescence (AID 1139); details: small-molecule microarray binding, fluorescence 635/667; higher = more signal
[9] = tested on: wheat germ agglutinin (Triticum aestivum), Alexa647-labelled; experiment: wheat germ agglutinin binders on compound microarrays, profiling panel, artefact control for SMM control-protein annotation, biochemical, small-molecule microarray, 635/667 nm fluorescence (AID 1140); details: WGA-A647 binding, 635 nm fluorescence, higher = more signal;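 further: score merges 667 nm feature emission with signal to noise over triplicate slides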
[10] = biological target: Luciferin 4-monooxygenase (Photinus pyralis) (UniProt P08659); experiment: firefly luciferase enzyme inhibitors, primary screen, biochemical, luminescence, purified enzyme, 2006 set (AID 1141); details: SteadyGlo luminescence, 30 min, higher = more signal, called active from +8 up or from −8 down;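 further: cell-free assay with purified firefly luciferase at 100 ng per well in PBS; test concentration not given here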
Sequence of Luciferin 4-monooxygenase (Photinus pyralis) (P08659 whole entry, looked up): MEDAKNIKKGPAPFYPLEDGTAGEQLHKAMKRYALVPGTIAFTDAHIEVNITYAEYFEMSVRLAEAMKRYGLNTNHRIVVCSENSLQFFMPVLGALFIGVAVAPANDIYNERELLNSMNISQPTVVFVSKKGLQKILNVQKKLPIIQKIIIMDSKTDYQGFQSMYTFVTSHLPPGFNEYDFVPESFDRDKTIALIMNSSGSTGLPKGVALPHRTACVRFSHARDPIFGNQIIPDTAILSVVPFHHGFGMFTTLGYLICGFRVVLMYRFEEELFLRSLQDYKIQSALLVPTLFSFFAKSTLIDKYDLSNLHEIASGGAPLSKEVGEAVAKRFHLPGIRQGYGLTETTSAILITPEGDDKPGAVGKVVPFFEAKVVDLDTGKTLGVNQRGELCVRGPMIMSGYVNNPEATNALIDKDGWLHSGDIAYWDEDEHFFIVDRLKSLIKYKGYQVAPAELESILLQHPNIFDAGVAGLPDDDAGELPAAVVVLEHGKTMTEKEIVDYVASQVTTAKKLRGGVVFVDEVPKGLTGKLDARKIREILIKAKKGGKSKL

[11] = tested on: Wnt5a (protein binding on small-molecule microarray); experiment: Wnt5a binders on small-molecule microarray, primary screen, biophysical, 635/667 nm fluorescence (AID 1142); details: 635 nm fluorescence, higher = more signal;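 further: fluorescence read at 667 nm with signal to noise per printed feature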
[12] = cell viability in Huh7 cells, primary screen, cytotoxicity control for HCV replication inhibitor project, CellTiter-Glo luminescence, basal, 48 h (AID 1143); details: Huh7 HCV replicon, higher = more signal, called active from +8 up or from −8 down;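 further: Huh7 hepatoma cells carrying a hepatitis C replication reporter with no stimulus; test concentration not given here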
[13] = P. aeruginosa biofilm formation inhibitors, primary screen, PAO1 strain, BacTiter-Glo luminescence, LB-PBS (AID 1144); details: 12 h, higher = more signal
[14] = CREB reporter modulators without forskolin, primary screen, cell-based, PC12, CRE-LacZ reporter, unstimulated (AID 1145); details: no forskolin, luminescence, 4.5 h, higher = more signal, called active from +8 up or from −8 down
[15] = CREB reporter modulators under forskolin, primary screen, cell-based, PC12, CRE-LacZ reporter, forskolin-stimulated (AID 1146); details: luminescence, 4.5 h, higher = more signal, called active from +8 up or from −8 down;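 further: PC12 cells with 6xCRE LacZ reporter stimulated by forskolin 10 µM; beta-galactosidase reporter signal reflecting CREB driven transcription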
[16] = biological target: Streptavidin (Streptomyces avidinii) (UniProt P22629); experiment: streptavidin binders on small-molecule microarray, primary screen, artefact control for SMM compound annotation, biophysical, 635/667 nm fluorescence (AID 1147); details: streptavidin binding, higher = more signal;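 further: signal reflects streptavidin binding to arrayed compounds as a control protein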
Sequence of Streptavidin (Streptomyces avidinii) (P22629 whole entry, looked up): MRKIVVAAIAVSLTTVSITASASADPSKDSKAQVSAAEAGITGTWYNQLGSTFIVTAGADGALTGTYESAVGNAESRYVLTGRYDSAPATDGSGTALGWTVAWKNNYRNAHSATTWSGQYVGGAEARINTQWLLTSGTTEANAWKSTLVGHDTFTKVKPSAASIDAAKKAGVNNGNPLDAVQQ

[17] = small-molecule binders of probe aInhba, primary screen, biochemical, small-molecule microarray, 635/667 nm fluorescence (AID 1148); details: higher = more signal;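 further: score merges 667nm spot fluorescence with signal-to-noise for antibody binding to printed compounds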
[18] = biological target: Torsin-1A (Homo sapiens) (UniProt O14656); experiment: torsin A binders from cell lysate, primary screen, small-molecule microarray, wild-type, 635/667 nm (AID 1149); details: COS7 hTOR1A-WT lysate, 635 nm fluorescence, higher = more signal
Sequence of Torsin-1A (Homo sapiens) (O14656 whole entry, looked up): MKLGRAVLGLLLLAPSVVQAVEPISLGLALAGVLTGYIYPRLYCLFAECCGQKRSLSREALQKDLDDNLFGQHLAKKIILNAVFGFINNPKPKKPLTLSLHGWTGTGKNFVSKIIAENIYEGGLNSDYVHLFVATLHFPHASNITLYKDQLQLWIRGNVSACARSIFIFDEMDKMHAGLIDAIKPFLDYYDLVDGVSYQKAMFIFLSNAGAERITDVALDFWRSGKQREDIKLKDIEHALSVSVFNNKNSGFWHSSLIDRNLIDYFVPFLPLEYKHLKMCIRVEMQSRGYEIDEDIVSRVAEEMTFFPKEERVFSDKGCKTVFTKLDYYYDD

[19] = biological target: Torsin-1A (Homo sapiens) (UniProt O14656); experiment: small-molecule binders of mutant TOR1A in lysate, primary screen, cell lysate, small-molecule microarray, COS7 lysate, 635/667 nm fluorescence (AID 1150); details: COS7 hTOR1A mutant lysate, 635 nm fluorescence, higher = more signal;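 further: score pools 667 nm emission and signal to noise measuring lysate protein binding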
[20] = tested on: Sonic hedgehog protein (Shh); experiment: small-molecule binders of Shh protein, primary screen, biochemical, small-molecule microarray, 635/667 nm fluorescence (AID 1151); details: small-molecule microarray binding, 635 nm fluorescence; higher = more signal;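 further: Shh protein binding to compounds spotted on small-molecule microarray slides; score combines spot fluorescence intensity with signal-to-noise across triplicate slides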

Row | Structure (SMILES) | composite z-score [1] | composite z-score [2] | composite z-score [3] | composite z-score [4] | composite z-score [5] | composite z-score [6] | z-score [7] | composite z-score [8] | composite z-score [9] | z-score [10] | composite z-score [11] | z-score [12] | z-score [13] | z-score [14] | z-score [15] | composite z-score [16] | composite z-score [17] | composite z-score [18] | composite z-score [19] | composite z-score [20]
1 | COC(=O)[C@@]1(Cc2ccccc2CN=[N+]=[N-])COC(c2ccc(OCCCO)cc2)=N1 | -0.322 | -0.493 | -0.161 | -2.41 | -1.88 | -1.18 | -0.408 | -1.65 | 0.0216 | -1.88 (inactive) | -1.09 | -3.56 (inactive) | -0.0995 (inactive) | 1.19 (inactive) | -0.244 (inactive) | -1.25 | -0.203 | -3.23 | -2.37 | -1.15
2 | C=CCN1C(=O)[C@]2(O[C@H](CCn3cc([C@H](O)c4ccccc4)nn3)[C@@H]([Si](C)(C)c3ccc(OC)cc3)[C@@H]2C)c2cc(N3C(=O)c4cccc5cccc3c45)ccc21 | 0.72 | 0.268 | 0.33 | 0.182 | -0.167 | 0.102 | 1.01 | 0.102 | 0.453 | -0.719 (inactive) | 0.0898 | -6.26 (inactive) | -0.774 (inactive) | 9.81 (active) | -0.745 (inactive) | 0.633 | -0.255 | -0.439 | 1.18 | 0.204
3 | COCCOC(=O)N1C(=O)[C@@]2(c3cc(C#CCCO)ccc31)[C@H](C(=O)N1CCc3cc(OC)c(OC)cc3C1)[C@H]1C(=O)O[C@H](c3ccccc3)[C@H](c3ccccc3)N1[C@@H]2c1ccccc1OCCO | 0.362 | 1.19 | 0.496 | 0.87 | 1.41 | 1.3 | -0.976 | 1.3 | 0.603 | 0.151 (inactive) | 0.75 | -1.84 (inactive) | -0.652 (inactive) | -0.89 (inactive) | -0.251 (inactive) | 0.587 | 0.425 | 0.258 | 0.904 | 1.69
4 | COc1ccc(NN2C(C(O)c3cc(C(F)(F)F)cc(C(F)(F)F)c3)C=CC3C(=O)N(C4CCCCC4)C(=O)C32)cc1 (stereo not given) | 0.764 | 1.1 | 0.359 | 0.895 | 0.544 | -0.0047 | -0.822 | -0.364 | 1.2 | 0.36 (inactive) | 0.397 | -2.42 (inactive) | -1.1 (inactive) | -0.723 (inactive) | -0.504 (inactive) | 0.837 | 1.19 | 0.408 | 1.19 | -0.0356
5 | COc1ccc([Si](C)(C)[C@@H]2[C@@H](CC(=O)N(CCO)Cc3ccccc3)O[C@]3(C(=O)N(Cc4ccc(N5CCC5=O)cc4)c4ccccc43)[C@H]2C)cc1 | 1.28 | -0.324 | -0.162 | -0.263 | 0.818 | 0.988 | 0.445 | 0.565 | 0.431 | 0.295 (inactive) | -0.0009 | -5.9 (inactive) | -0.259 (inactive) | 5.16 (inactive) | 0.0245 (inactive) | -0.301 | -0.318 | -0.0822 | 0.134 | 0.7
6 | CCCC=C(CCC)[C@@H](NC(=O)c1ccccc1)c1ccc(C(=O)OC)cc1 | 0.877 | 0.598 | -0.17 | 0.214 | 1.06 | 1.1 | -1.71 | 0.439 | -0.0525 | 1.5 (inactive) | 0.675 | -4.41 (inactive) | -0.947 (inactive) | -0.379 (inactive) | 0.0425 (inactive) | -0.0576 | 0.326 | 0.615 | 0.546 | 0.293
7 | COc1ccc(NN2C(C(O)c3ccc(OC)cc3)C=CC3C(=O)N(C4CCCCC4)C(=O)C32)cc1 (stereo not given) | 0.679 | 1.18 | 0.349 | 0.92 | 0.977 | -0.0659 | 0.017 | 0.433 | 0.701 | 1.25 (inactive) | 0.219 | -0.914 (inactive) | -0.257 (inactive) | -0.163 (inactive) | -0.211 (inactive) | 0.964 | -0.0313 | 0.118 | 0.202 | 0.0867
8 | CC(C)C(=C=CC[C@@H](O)c1ccc(OCCO)cc1)CCO | -0.171 | -0.744 | -0.397 | 0.114 | 1.26 | 1.25 | 0.451 | 0.607 | -0.154 | -0.426 (inactive) | 0.224 | -2.09 (inactive) | -0.635 (inactive) | -0.844 (inactive) | -1.31 (inactive) | -0.292 | -0.0719 | -0.0298 | 0.167 | 1.59
9 | Cc1ccc(F)cc1S(=O)(=O)N[C@@H]1CCN(Cc2ccc3[nH]ccc3c2)C1 | 0.426 | 0.479 | -0.105 | -0.0254 | 1.06 | 0.561 | 0.316 | 0.543 | 0.0689 | 0.175 (inactive) | -0.159 | -2.99 (inactive) | 1.17 (inactive) | -0.147 (inactive) | 0.49 (inactive) | 0.874 | -0.0403 | 0.247 | 0.608 | 0.711
10 | C=CCN1C(=O)[C@]2(O[C@H](CCO)[C@@H]([Si](C)(C)c3ccc(OC)cc3)[C@@H]2C)c2ccccc21 | 0.0171 | 0.745 | -0.0378 | 0.641 | -0.862 | -0.14 | -1.83 | 0.058 | 0.134 | -0.43 (inactive) | -0.381 | -8 (inactive) | -0.566 (inactive) | 19.5 (active) | -3.3 (inactive) | -0.652 | -0.209 | -0.958 | -0.0259 | -1.12
